Data as given in the supplement of paper PMC6555819.

How the values were obtained:
Experiment in all cases: PBM binding z-score (relative to random genomic background probes); higher = stronger binding; sequences stand for … in GC…GCGATTGACAGCGTAGAATGAAGG
[1] = tested on: PPARg:RXRa DBDmut IVT, anti-RXR (DBD mutation: RXRa K156A/R161A, NR concentration 270 nM, RXRa partner concentration 90 nM)
Summary of the method: (§1)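 Custom Agilent 4×180K protein-binding microarrays carried double-stranded probes. Their 34-nt variable regions held direct-repeat seeds, single-nucleotide variants, half-site ablations and random human genomic background sequences. Arrays were incubated 1 h with ligand-free nuclear receptor dimers in PBS pH 7.4, 2% milk, 0.02% Triton X-100, 1 mM DTT, 0.2 mg/mL BSA and 0.4 mg/ml salmon testes DNA. Antibodies against each partner (one per run) detected binding, and scanned fluorescence was regression-normalized. Binding z-scores use random background probes as reference.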

[2] = tested on: PPARg:RXRa IVT, anti-PPARg (NR concentration 270 nM, RXRa partner concentration 90 nM)
Summary of the method: as §1

[3] = tested on: PPARg DBDmut:RXRa IVT, anti-PPARg (DBD mutation: PPARg1 K132A/R137A, NR concentration 270 nM, RXRa partner concentration 90 nM)
Summary of the method: as §1

[4] = tested on: PPARg DBDmut IVT, anti-PPARg (DBD mutation: PPARg1 K132A/R137A, NR concentration 270 nM)
Summary of the method: as §1

[5] = tested on: PPARg homodimer (NR concentration 180 nM)
Summary of the method: as §1

[6] = tested on: PXR:RXRa (NR concentration 270 nM, RXRa partner concentration 90 nM)
Summary of the method: as §1

[7] = tested on: PXR homodimer (NR concentration 270 nM)
Summary of the method: as §1

[8] = tested on: RARa:RXR (NR concentration 270 nM, RXRa partner concentration 90 nM)
Summary of the method: as §1

[9] = tested on: RARa homodimer (NR concentration 270 nM)
Summary of the method: as §1

[10] = tested on: RARb:RXRa (NR concentration 270 nM, RXRa partner concentration 90 nM)
Summary of the method: as §1

[11] = tested on: RARb homodimer (NR concentration 270 nM)
Summary of the method: as §1

[12] = tested on: RARg:RXRa (NR concentration 270 nM, RXRa partner concentration 90 nM)
Summary of the method: as §1

[13] = tested on: RARg homodimer (NR concentration 270 nM)
Summary of the method: as §1

[14] = tested on: RXRa DBDmut IVT, anti-RXR (DBD mutation: RXRa K156A/R161A, NR concentration 90 nM)
Summary of the method: as §1

[15] = tested on: RXRa homodimer (NR concentration 180 nM)
Summary of the method: as §1

[16] = tested on: THRa:RXRa (NR concentration 90 nM, RXRa partner concentration 90 nM)
Summary of the method: as §1

[17] = tested on: THRa homodimer (NR concentration 90 nM)
Summary of the method: as §1

[18] = tested on: VDR homodimer (NR concentration 270 nM)
Summary of the method: as §1

Sequence	PBM binding z-score [1]	PBM binding z-score [2]	PBM binding z-score [3]	PBM binding z-score [4]	PBM binding z-score [5]	PBM binding z-score [6]	PBM binding z-score [7]	PBM binding z-score [8]	PBM binding z-score [9]	PBM binding z-score [10]	PBM binding z-score [11]	PBM binding z-score [12]	PBM binding z-score [13]	PBM binding z-score [14]	PBM binding z-score [15]	PBM binding z-score [16]	PBM binding z-score [17]	PBM binding z-score [18]
CCTCCAAGGTCAGCAGGTCAGTGAAAGCGACGTG	2.44	3.16	-0.182	-1.13	2.56	3.13	0.806	4.32	0.668	5.41	4.97	6.12	6.45	2.04	4.21	3.74	2.14	1.55
GCTAGCAGGACATTTGGGTCACTCAATGACGGGC	1.29	2.12	-1.17	-1.5	-0.156	0.607	0.862	0.611	-0.875	1.16	1.56	0.785	0.992	0.736	0.598	1.81	0.828	0.846
CCTAGCAGGACAGGGTCACTCAAGCATTTCGCTT	0.172	1.08	-2.12	-1.5	1.08	2.84	0.281	3.62	0.381	2.57	2.77	3.14	2.23	1.06	3.54	3.19	1.44	1.5
AGAACGAGGGCAATGAGTTGATAGCGCGGGTGGC	3.57	2.39	0.0277	-0.898	-0.335	1.62	4.62	-0.0907	-1.01	1.96	0.949	0.964	1.44	2.34	0.602	0.756	-0.205	3.3
ATCTCTAGGTAAAGATAATTCAGTGAATGCAAAT	2.32	1.93	1.06	1.29	0.141	0.14	0.504	0.441	1.38	-0.0226	-0.268	0.658	0.648	0.0492	0.365	0.654	0.0536	-0.00622
TCTAGTGGGTCACGGAGGTCACACACGACGGGTA	7.01	7.92	1.74	0.78	4.58	5.92	5.35	6.43	2.44	4.78	4.95	6.73	7.18	1.53	7.69	4.26	2.34	6.17
GCAAGCAGGCCATTTGGGTCACTCAATGACGGGC	1.67	2.35	-0.319	-0.988	0.0293	0.422	0.0274	0.6	-0.747	1.33	1.76	0.948	1.18	-0.0801	0.769	1.79	0.53	0.402
CGTCCAAGGTTAGAGAGGTCAGTGAATGCCGAGT	0.939	1.57	-1.21	-1.38	2.67	4.07	7.59	3.61	1.11	3.66	4.23	3.53	4.13	1.67	3.43	3.22	1.3	3.15
ATCTCTAGGTAAAGTTCAGTTAAAGATCGATAGA	2.25	2.63	1.03	0.905	2.02	2.33	1.72	1.81	1.83	2.78	2.73	1.65	2.5	1.68	1.5	1.47	0.842	2.04
TTACCAATGTGAAAGGTCGTTGATGCACGCCTTG	0.0484	2.32	0.0698	0.235	1.33	2.76	0.663	3.27	0.219	1.74	1.76	1.76	0.967	0.906	3.08	1.44	0.0994	1.66
ACTATTAGTTGAGATGAGGGCAACCGATAGGTTG	0.105	0.33	1.25	0.632	0.972	1.35	0.727	0.676	1.33	1.22	1.05	0.932	0.979	0.642	0.671	2.84	0.833	1.18
TCTGCTAGGTCAACGATGGTCGGCTAATCTGCTA	4.31	4.05	0.027	-0.0502	0.168	1.22	-0.84	2.02	-1.21	3.97	3.13	3.75	5.24	0.92	2.64	2.7	0.478	-0.232
CCTACCGGGCCACGAAAGGTCATTGATTCAGTGA	0.938	2.28	-0.376	-1.2	2.6	5.44	2.13	5.36	0.144	4.07	4.84	4.67	4.47	0.0824	4.98	4.19	1.46	2.22
CGAACTCGGTCATTGACAGGACAGTGAATAGTAA	2.98	2.26	-0.213	-0.299	0.0566	0.137	-0.233	0.436	-0.219	2.14	1.42	2.12	2.49	0.678	0.736	0.661	-0.331	0.676
ATATCTAGGTTACATCCGGGTCATTCAGGCTATG	7.39	7.41	3.31	3.16	2.49	3.62	3.73	3.4	1.99	2.63	3.15	3.37	2.49	1.4	2.78	3.94	3.37	3.63
AGTCAAAGTGCACTAGGTAACGTAAGATTCAGCT	1.83	3.56	0.58	-0.0287	0.167	0.215	0.189	0.315	-0.372	1.53	0.614	0.916	1.26	0.965	0.453	0.43	-0.285	0.442
